From PubChem BioAssay come the findings set out here.

Active and inactive are the calls of the source.

For assay [1], the system named is Plasmodium falciparum Sir2 (PF13_0152, Sir2A). Put plainly: Plasmodium falciparum Sir2A binding compounds – biochemical, small-molecule microarray, 635 nm fluorescence, primary screen (AID 1098).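 Note: score merges spot fluorescence intensity with its signal-to-noise ratio.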 The following applies: fluorescence 635 nm, higher = more signal.
Assay [2] is described as follows: probe aDKK1 binding to arrayed compounds – biochemical, biotinylated probe, 635/667 nm fluorescence, primary screen (AID 1099).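 Note: score merges 667nm spot fluorescence with signal to noise across triplicate slides.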 Particulars: small-molecule microarray, higher = more signal.
Assay [3] in a line: probe aCHRDL2 binding to arrayed compounds – biochemical, biotinylated probe, 635/667 nm fluorescence, primary screen (AID 1100). Particulars: small-molecule microarray, higher = more signal.
The nature of assay [4]: change in splice reporter luminescence, either direction, cell-based, HEK293, spliceosome inhibition project, primary screen (AID 1101).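 Note: HEK293 cells carrying a splicing-competent luciferase reporter gene; test concentration not given here.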 The following applies: HEK293 splicing luciferase reporter, 24 h, higher = more signal, called active from +8 up or from −8 down.
Assay [5] deals with Fibroblast growth factor 10 (Homo sapiens) (UniProt O15520). Put plainly: compounds binding fibroblast growth factor 10 – biochemical, small-molecule microarray, 635 nm fluorescence, primary screen (AID 1102). The following applies: FGF10 binding, fluorescence 635 nm, higher = more signal.
For assay [6], the system named is glycogen synthase kinase-3 (GSK3A per assay name; protocol says GSK3B). The assay is described as follows: compounds binding glycogen synthase kinase-3 – biochemical, small-molecule microarray, 635 nm fluorescence, GSK3A, primary screen (AID 1103). Note: the record names both GSK3A and GSK3B. The following applies: fluorescence 635 nm, higher = more signal.
Assay [7] deals with Epidermal growth factor receptor (Homo sapiens) (UniProt P00533). Put plainly: compounds binding epidermal growth factor receptor – biochemical, small-molecule microarray, 635 nm fluorescence, primary screen (AID 1104).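 Note: score merges 667 nm emission intensity with spot signal to noise over triplicate slides.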 The following applies: EGFR binding, higher = more signal.
The target of assay [8] is Follistatin-related protein 3 (Homo sapiens) (UniProt O95633). The assay is described as follows: compounds binding follistatin-related protein 3 – biochemical, small-molecule microarray, 635 nm fluorescence, primary screen (AID 1105).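 Note: score merges emission near 667 nm and signal to noise per printed spot across three slides.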 The following applies: FSTL3 binding, higher = more signal.
The target in assay [9] is Dickkopf-related protein 1 (Homo sapiens) (UniProt O94907). Put plainly: small molecules binding DKK1 protein – biochemical, small-molecule microarray, 635 nm fluorescence scan, primary screen (AID 1106).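 Note: score merges emission near 667 nm with signal to noise over three replicate slides.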 Particulars: higher = more signal.
Assay [10] relates to Inhibin beta A chain (activin A). Put plainly: small molecules binding activin A – biochemical, small-molecule microarray, 635 nm fluorescence scan, primary screen (AID 1107).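 Note: mouse activin A protein probed at 4.33 µg/mL on printed slides; score merges bound-protein fluorescence near 667 nm with spot signal-to-noise.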 The following applies: INHBA, higher = more signal.
Assay [11] relates to Human papillomavirus type 1a protein E7 (residues 44-93). Put plainly: small molecules binding HPV E7 44-93 – biochemical, small-molecule microarray, residues 44-93, 635 nm fluorescence, primary screen (AID 1108).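 Note: E7 fragment applied at 1 µg/mL in TBST for 1 h at 4 C; score combines spot fluorescence with its signal to noise ratio.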 Particulars: fluorescence 635 nm, higher = more signal.
Assay [12] in a line: hepatitis C replication reporter changes, two-sided – Huh7 cells, luciferase reporter, HCV replication inhibitor project, primary screen (AID 1109).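 Note: huh7 hepatoma cells harbouring a luciferase neomycin HCV replicon reporter; luciferase luminescence as measure of HCV replicon replication; test concentration not given here.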 The following applies: Huh7 HCV replicon luciferase reporter, 48 h; higher = more signal.
The target of assay [13] is Left-right determination factor 2 (Homo sapiens) (UniProt O00292). The assay is described as follows: small molecules binding LEFTY2 protein – biochemical, small-molecule microarray, 635 nm fluorescence scan, primary screen (AID 1110). The following applies: higher = more signal.
The target in assay [14] is Calmodulin-1 (Homo sapiens) (UniProt P0DP23). Put plainly: small molecules binding calmodulin-1 with EGTA – biochemical, small-molecule microarray, Cy5-labelled CALM1, profiling panel (AID 1111).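 Note: labelled calmodulin applied in Tris saline Tween buffer holding calcium plus EGTA and DTT.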 Particulars: Cy5-CALM1 binding fluorescence, higher = more signal.
Assay [15] has the same target. The assay is described as follows: small molecules binding Ca-loaded calmodulin-1 – biochemical, small-molecule microarray, Cy5-labelled CALM1, plus calcium, artefact control for SMM control-protein annotation, profiling panel (AID 1112).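 Note: score merges spot fluorescence with signal to noise from triplicate slides.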 The following applies: Cy5-CALM1 binding fluorescence, higher = more signal.
The nature of assay [16]: probe aWnt5a binding to arrayed compounds – biochemical, biotinylated probe, 635/667 nm fluorescence, primary screen (AID 1113).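 Note: score merges 667 nm fluorescence intensity with signal-to-noise per printed feature.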 Particulars: small-molecule microarray, higher = more signal.
The nature of assay [17]: probe aShh binding to arrayed compounds – biochemical, biotinylated probe, 635/667 nm fluorescence, primary screen (AID 1114).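 Note: probe is biotin-labelled aShh protein from a stem cell growth factor screen; measures binding of labelled protein to compounds printed on the slide; score merges feature fluorescence at 667 nm with signal-to-noise.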 The following applies: small-molecule microarray, higher = more signal.
Assay [18] can be described thus: probe aNog binding to arrayed compounds – biochemical, biotinylated probe, 635/667 nm fluorescence, primary screen (AID 1115).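 Note: probe is biotinylated aNog protein used at 0.15 µg/mL for 1 h at 4 C; z-score combines 667 nm fluorescence of each spot with its signal to noise.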 The following applies: small-molecule microarray, higher = more signal.
Assay [19] deals with Torsin-1A-interacting protein 1 (Homo sapiens) (UniProt Q5JTV8). Put plainly: compound microarray binding of lysate hLAP1 – cell lysate, small-molecule microarray, COS7 lysate, 635/667 nm fluorescence, primary screen (AID 1116). Particulars: 635 nm fluorescence, higher = more signal.
Assay [20] concerns the target Alpha-bungarotoxin (Bungarus multicinctus) (UniProt P60615). The assay is described as follows: compounds binding labelled alpha-BTX control protein – biochemical, small-molecule microarray, Alexa647 label, 635/667 nm fluorescence, artefact control for SMM control protein annotation, profiling panel (AID 1117). Particulars: alpha-BTX-A647 binding fluorescence, higher = more signal.

Chain of Dickkopf-related protein 1 (Homo sapiens) (O94907 whole entry, looked up): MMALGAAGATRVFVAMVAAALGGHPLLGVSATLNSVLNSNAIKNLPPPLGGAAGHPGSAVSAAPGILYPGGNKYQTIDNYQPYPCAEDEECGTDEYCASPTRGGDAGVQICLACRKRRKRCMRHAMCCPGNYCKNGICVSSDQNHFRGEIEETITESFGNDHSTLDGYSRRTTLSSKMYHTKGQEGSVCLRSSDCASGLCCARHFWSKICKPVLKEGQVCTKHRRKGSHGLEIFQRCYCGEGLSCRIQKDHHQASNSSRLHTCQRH
Chain of Follistatin-related protein 3 (Homo sapiens) (O95633 whole entry, looked up): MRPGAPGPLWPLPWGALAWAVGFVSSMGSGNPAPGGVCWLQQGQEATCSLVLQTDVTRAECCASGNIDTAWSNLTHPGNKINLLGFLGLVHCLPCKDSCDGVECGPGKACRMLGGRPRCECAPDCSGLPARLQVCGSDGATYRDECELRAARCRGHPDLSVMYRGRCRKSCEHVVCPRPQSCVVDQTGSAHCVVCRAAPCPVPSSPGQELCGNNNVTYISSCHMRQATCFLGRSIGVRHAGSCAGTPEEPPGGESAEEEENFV
Chain of Fibroblast growth factor 10 (Homo sapiens) (O15520 whole entry, looked up): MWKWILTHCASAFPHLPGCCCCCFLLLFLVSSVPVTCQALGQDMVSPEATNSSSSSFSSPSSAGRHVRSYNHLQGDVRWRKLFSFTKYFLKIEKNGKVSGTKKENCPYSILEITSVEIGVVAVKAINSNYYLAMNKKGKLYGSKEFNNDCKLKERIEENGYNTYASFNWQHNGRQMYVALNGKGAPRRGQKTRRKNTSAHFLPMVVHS
Chain of Torsin-1A-interacting protein 1 (Homo sapiens) (Q5JTV8 whole entry, looked up): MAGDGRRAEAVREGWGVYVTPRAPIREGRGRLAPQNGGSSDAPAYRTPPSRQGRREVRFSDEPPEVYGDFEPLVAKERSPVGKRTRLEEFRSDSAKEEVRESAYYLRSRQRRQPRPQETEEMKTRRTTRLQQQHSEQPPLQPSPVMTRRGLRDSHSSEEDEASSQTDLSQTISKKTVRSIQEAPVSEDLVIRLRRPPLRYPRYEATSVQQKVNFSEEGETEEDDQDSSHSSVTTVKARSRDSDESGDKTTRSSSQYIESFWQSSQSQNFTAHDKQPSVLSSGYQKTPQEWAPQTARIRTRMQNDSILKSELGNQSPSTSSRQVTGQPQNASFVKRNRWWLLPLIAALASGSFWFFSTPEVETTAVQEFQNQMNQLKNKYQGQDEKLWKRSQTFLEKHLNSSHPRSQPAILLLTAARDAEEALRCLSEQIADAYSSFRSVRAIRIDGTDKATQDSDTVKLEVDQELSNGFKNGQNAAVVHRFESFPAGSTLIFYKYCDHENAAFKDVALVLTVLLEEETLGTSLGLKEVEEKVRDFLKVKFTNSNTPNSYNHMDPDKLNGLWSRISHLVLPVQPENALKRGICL
Chain of Alpha-bungarotoxin (Bungarus multicinctus) (P60615 whole entry, looked up): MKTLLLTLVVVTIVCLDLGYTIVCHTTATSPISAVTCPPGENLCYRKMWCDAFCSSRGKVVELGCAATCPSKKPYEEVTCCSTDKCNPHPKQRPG
Chain of Left-right determination factor 2 (Homo sapiens) (O00292 whole entry, looked up): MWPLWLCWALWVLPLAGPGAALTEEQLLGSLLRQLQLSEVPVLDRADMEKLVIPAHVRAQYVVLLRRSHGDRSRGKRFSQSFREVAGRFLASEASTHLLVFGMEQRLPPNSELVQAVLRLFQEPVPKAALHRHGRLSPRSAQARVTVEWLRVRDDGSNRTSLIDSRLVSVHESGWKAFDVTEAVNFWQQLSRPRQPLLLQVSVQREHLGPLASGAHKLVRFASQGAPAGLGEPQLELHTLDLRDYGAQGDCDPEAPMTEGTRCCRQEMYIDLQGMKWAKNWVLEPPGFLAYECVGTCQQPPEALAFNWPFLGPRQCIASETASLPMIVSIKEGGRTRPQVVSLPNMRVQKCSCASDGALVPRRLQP
Chain of Epidermal growth factor receptor (Homo sapiens) (P00533 whole entry, looked up): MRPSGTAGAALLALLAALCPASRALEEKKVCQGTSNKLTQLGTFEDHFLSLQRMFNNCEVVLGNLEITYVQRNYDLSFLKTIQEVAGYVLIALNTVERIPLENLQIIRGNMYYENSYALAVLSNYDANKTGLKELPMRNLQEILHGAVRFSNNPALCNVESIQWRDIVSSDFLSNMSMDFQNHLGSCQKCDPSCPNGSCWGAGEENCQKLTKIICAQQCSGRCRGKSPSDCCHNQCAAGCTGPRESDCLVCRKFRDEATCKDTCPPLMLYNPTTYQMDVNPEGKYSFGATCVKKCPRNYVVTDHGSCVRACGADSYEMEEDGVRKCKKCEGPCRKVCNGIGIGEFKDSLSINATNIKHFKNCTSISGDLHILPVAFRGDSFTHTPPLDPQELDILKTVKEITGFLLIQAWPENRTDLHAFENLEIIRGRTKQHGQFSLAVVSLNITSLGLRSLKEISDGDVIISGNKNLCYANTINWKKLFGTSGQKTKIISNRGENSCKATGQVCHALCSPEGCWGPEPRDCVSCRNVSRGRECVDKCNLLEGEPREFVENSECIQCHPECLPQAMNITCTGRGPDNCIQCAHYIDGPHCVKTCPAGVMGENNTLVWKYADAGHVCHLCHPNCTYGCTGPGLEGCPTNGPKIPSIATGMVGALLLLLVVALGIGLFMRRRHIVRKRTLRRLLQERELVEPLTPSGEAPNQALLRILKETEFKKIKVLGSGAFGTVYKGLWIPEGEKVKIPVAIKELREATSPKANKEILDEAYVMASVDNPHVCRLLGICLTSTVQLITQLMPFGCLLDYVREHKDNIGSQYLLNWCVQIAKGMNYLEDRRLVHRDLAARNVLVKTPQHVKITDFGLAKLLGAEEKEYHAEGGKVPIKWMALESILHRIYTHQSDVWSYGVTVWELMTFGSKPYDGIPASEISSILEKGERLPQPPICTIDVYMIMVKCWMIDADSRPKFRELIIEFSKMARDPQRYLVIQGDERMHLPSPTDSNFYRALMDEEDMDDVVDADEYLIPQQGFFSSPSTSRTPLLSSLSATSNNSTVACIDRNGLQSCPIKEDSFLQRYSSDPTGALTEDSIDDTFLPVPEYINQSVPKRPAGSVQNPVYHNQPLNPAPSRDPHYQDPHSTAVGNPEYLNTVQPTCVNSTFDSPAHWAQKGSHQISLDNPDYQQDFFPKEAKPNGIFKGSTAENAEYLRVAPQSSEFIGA

Regarding `O=C1N(CCS(=O)(=O)c2ccccc2)c2ccccc2C[C@]12N=C(c1ccc(OCCCO)cc1)O[C@@H]2c1ccccc1`, the composite z-score in [1] is 1.23; in [2] it was 0.924; in assay [3], 0.775; in assay [5] it was 1.02; in assay [6], 1.19; in assay [7], 0.468. Besides, the composite z-score in assay [8] turned out to be 1.34; in [9], 1.01; in assay [10] it was 0.865; in assay [11] it was 1.42; in [13], 0.845; in [14] it was 2.28. Also, the composite z-score in [15] is 0.565; in [16], 0.0704; in assay [17] it was -0.0146; in assay [18], 0.217; in [19] it was 1.93; in assay [20] it was 1.91. Further, the values for the z-score in [4] and in assay [12] were 0.276 (inactive) and -1.74, respectively.

As to `C=CCNC(=O)[C@H]1[C@@H]2C(=O)O[C@@H](c3ccccc3)[C@@H](c3ccccc3)N2[C@@H](c2ccc(OCCO)cc2)[C@]12C(=O)Nc1ccc(C#CC3(O)CCCCCC3)cc12`, the composite z-score in assay [1] was determined as 1.19; in assay [2], 0.514; in assay [3] it was 0.446; in assay [5], 1.29; in assay [6], 1.3; in [7], 0.982. For the same compound, the composite z-score in [8] is 1.29; in [9], 0.527; in assay [10], 0.996; in [11], 1.24; in assay [13], 0.954; in [14], 1.29. In addition, the composite z-score was 0.229 in assay [15]; -0.0607 in [16]; -0.0146 in assay [17]; 0.74 in [18]; 1.47 in [19]; 1.74 in [20]. Besides, the z-score in assay [4] is -0.313 (inactive); in assay [12], -2.33.

Consider `COCCOC(=O)N1C(=O)[C@@]2(c3cc(C#CCC(C(=O)OC)C(=O)OC)ccc31)[C@H](C(=O)Nc1nc3ccccc3s1)[C@H]1C(=O)O[C@H](c3ccccc3)[C@H](c3ccccc3)N1[C@@H]2c1ccc(O)cc1`, for which the composite z-score in assay [1] turned out to be 1.42; in assay [2], 0.0737; in assay [3], 0.309; in assay [5], 1.34; in [6] it was 1.3; in assay [7] it was 0.861. Besides, the composite z-score is 1.41 in [8]; 1.06 in [9]; 0.157 in [10]; 1.42 in assay [11]; 1.31 in assay [13]; 0.975 in assay [14]. Further, the composite z-score in assay [15] was -0.0869; in assay [16], -0.0044; in assay [17], -0.043; in [18], 0.459; in [19] it was 0.706; in assay [20], 1.63. Besides, the z-score in assay [4] is -0.88 (inactive); in assay [12] it was -0.146.

`C=CCOC(=O)[C@@H]1[C@H]2C(=O)O[C@H](c3ccccc3)[C@H](c3ccccc3)N2[C@H](c2ccc(OCCOC(=O)[C@H]3C[C@H]4C(=O)NCC(=O)N4[C@H]3c3cccc(OCCO)c3)cc2)[C@@]12C(=O)Nc1ccc(I)cc12`: the composite z-score was found to be 1.53 in [1]; 0.512 in assay [2]; 0.494 in assay [3]; 0.742 in assay [5]; 1.36 in assay [6]; 0.725 in [7]. Moreover, the composite z-score was found to be 1.23 in [8]; 1.11 in assay [9]; 0.118 in [10]; 0.534 in assay [11]; 0.553 in assay [13]; 1.33 in assay [14]. Further, the composite z-score in assay [15] was 0.0237; in assay [16], -0.0327; in assay [17], 0.147; in assay [18], -0.381; in assay [19], 1.61; in [20] it was 1.39. Moreover, the results for the z-score in [4] and in [12] were 0.789 (inactive) and -0.582, respectively.

Consider `COc1ccc(C(O)C2C=CC3C(=O)N(C)C(=O)C3N2N(c2ccccc2)c2ccccc2)cc1` (stereo not given), for which the composite z-score in assay [1] is 1.59; in assay [2] it was 0.996; in assay [3], 0.93; in [5], 0.434; in [6], 0.243; in assay [7] it was -0.0923. Besides, the composite z-score in assay [8] is 0.585; in assay [9], -0.128; in assay [10], 1.32; in assay [11], -1.14; in assay [13], -0.302; in assay [14], 0.531. In addition, the composite z-score in [15] is 0.625; in assay [16], 0.0102; in [17], -0.0843; in [18] it was 0.83; in assay [19] it was 0.74; in assay [20], 0.844. For the same compound, the figures for the z-score in assay [4] and in [12] were 1.09 (inactive) and -0.336, respectively.
